Bioassay records (PubChem BioAssay)
AMPAR-TARP mod = GluA2-stargazin AMPA receptor complex modulation. HEK293 GluA2+stargazin, membrane potential dye (FDSS), glutamate EC50; hits were called plate by plate, in both directions. 40,000 compounds, 3.5% hits. O88602+P19491. calls only at 30 µM. AID 1259245;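 active = any of four per-well response measures lying three or more SD from its plate-wide compound average, in either direction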
Target sequence (O88602 whole entry, looked up): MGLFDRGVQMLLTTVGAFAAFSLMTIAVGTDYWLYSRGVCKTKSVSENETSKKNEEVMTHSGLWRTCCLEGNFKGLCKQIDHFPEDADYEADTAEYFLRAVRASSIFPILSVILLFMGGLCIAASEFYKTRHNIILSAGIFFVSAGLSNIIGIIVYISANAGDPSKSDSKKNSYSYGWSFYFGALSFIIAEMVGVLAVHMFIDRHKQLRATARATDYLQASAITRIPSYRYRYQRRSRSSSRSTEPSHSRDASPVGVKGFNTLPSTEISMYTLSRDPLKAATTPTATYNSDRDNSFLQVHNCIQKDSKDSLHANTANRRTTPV
Target sequence (P19491 whole entry, looked up): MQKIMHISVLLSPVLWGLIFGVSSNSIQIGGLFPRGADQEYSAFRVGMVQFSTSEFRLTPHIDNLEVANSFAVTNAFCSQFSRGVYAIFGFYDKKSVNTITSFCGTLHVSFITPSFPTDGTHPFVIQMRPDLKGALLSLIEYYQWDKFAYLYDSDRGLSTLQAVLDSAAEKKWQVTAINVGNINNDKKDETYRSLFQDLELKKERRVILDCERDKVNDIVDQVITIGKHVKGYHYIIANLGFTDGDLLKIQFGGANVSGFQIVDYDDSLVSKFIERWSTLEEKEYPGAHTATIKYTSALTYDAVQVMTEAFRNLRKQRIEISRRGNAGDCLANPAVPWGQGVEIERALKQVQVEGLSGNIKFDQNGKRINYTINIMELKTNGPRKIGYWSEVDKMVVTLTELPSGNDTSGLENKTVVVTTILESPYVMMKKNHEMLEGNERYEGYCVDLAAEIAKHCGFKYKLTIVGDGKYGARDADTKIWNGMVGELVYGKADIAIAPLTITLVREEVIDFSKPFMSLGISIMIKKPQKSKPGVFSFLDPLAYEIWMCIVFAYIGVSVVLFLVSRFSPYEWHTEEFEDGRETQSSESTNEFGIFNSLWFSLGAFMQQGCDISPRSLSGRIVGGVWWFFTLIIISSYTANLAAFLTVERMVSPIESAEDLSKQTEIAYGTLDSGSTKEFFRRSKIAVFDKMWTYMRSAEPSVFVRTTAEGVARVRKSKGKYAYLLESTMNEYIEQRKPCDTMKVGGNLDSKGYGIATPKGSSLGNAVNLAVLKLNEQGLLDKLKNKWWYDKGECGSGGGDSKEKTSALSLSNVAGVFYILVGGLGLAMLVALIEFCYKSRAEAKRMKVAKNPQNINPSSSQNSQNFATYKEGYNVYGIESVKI
GIRK2 activator = GIRK2 channel activators by thallium flux; P48051; HEK293 GIRK2/NPY4 cells, thallium flux fluorescence; activation (% efficacy), % for hits at 75 µM; 34,000 tested, under 10 active; AID 1259324;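 active = primary screen hit, no activity in plain HEK293 cells, and in GIRK2-only cells above 5% efficacy rising with concentration; inactive = the rest, including fluorescent compounds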;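 also: efficacy is normalized control-subtracted fluorescence 15 s after thallium addition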
* = called active by the depositor; i = inactive; nt = no result shown; + = active, no number. The entries come from a sample that favours hits as a whole.

SMILES | AMPAR-TARP mod | GIRK2 activator
Cn1c(=O)c2ccc(C(=O)NC3CCCCC3)cc2n2c(SCC(N)=O)nnc12 | + | i
Cc1ccc(S(=O)(=O)NCC2CCN(C)CC2)c(C)c1 | i | i
COc1ccc(Nc2nc(N3CCNCC3)nc3ccccc23)c(OC)c1 | + | nt
COc1ccc(-n2nnc3c(N4CCN(C(=O)c5ccccc5SC)CC4)ncnc32)cc1 | + | nt
COc1cccc(C(=O)Nc2ccc3c(c2)N(C(=O)c2ccco2)CC3)c1OC | i | i
COc1ccc(C(CNC(=O)c2cc(OC)cc(OC)c2)N2CCOCC2)cc1 (stereo unspecified) | i | nt
CCn1c(=O)c2c(nc3n(-c4cc(OC)ccc4OC)c(-c4ccccc4)cn23)n(C)c1=O | i | i
O=C(Cn1ncc2c(c1=O)N(C1CC1)C(=O)CS2)N1CCCc2ccccc21 | nt | i
CN1CCN(C(CNC(=O)C2CCN(S(C)(=O)=O)CC2)c2ccc(F)cc2)CC1 (stereo unspecified) | i | i
Cc1cccc(NC(=O)CC(NCCNCc2ccccc2)C(=O)O)c1 (stereo unspecified) | i | nt
COc1ccc(Br)cc1S(=O)(=O)Nc1cc(Cl)ccc1O | + | i
Cc1ccc(Cl)cc1S(=O)(=O)NCC(c1cccn1C)N(C)C (stereo unspecified) | i | i
CCc1nnc2ccc(N3CCN(S(=O)(=O)c4ccc(F)cc4)CC3)nn12 | i | i
COc1ccccc1Nc1nc(N2CCOCC2)c2ccccc2n1 | + | nt
O=C(NCC(O)(c1ccco1)C1CC1)Nc1ccccc1C(F)(F)F (stereo unspecified) | i | i
Cn1c(=O)c2c(nc3n2CC(c2ccc(F)cc2)=NN3CC(N)=O)n(C)c1=O | + | nt
COc1ccc(NC(=O)NCCNc2nc(C)cc(N(C)C)n2)cc1Cl | i | i
CSc1ccccc1NC(=O)c1ccc(=O)n(Cc2ccccc2F)c1 | i | i
COc1ccccc1CCNC(=O)Cc1cc(-c2ccc(Cl)cc2)on1 | i | i
Cc1ccc(-c2noc(Cn3cnc4c(nnn4-c4ccccc4)c3=O)n2)cc1 | i | i
CCOc1ccc(-n2nnnc2SC(C)C(=O)Nc2ccccc2C#N)cc1 (stereo unspecified) | + | nt
Cc1cc(C)c(-c2ccc(SCC(=O)Nc3ccc4c(c3)OCO4)nn2)cc1C | i | i
O=C(NCC(O)(c1cccs1)C1CC1)c1ccco1 (stereo unspecified) | i | i
Cc1cc(NC(=O)CSc2nc(=O)n(N3CCN(C)CC3)c3c2CCC3)no1 | + | i
COc1ccc(-c2cc(C(F)(F)F)nc(SCC(=O)N3CCCC3)n2)cc1OC | i | nt
SMILES | AMPAR-TARP mod | GIRK2 activator
COc1ccc(-n2nnc3c(N4CCN(C(=O)c5ccccc5C(F)(F)F)CC4)ncnc32)cc1 | i | nt
COc1cc(/C=C2\SC(=S)N(c3ccc4c(c3)OCO4)C2=O)cc(OC)c1OC | i | nt
COc1ccc(-c2ccc(C)c(NC(=O)Cc3ccc(OC)c(OC)c3)c2)nn1 | i | i
CCN1CCN(C(c2cccc(Br)c2)c2sc3nc(C)nn3c2O)CC1 (stereo unspecified) | i | nt
COc1ccc(C)cc1S(=O)(=O)NCCOc1ccc2nnc(-c3ccccc3)n2n1 | nt | i
O=C(NCC1CCN(Cc2ccccc2)CC1)C(=O)Nc1ccc2c(c1)OCO2 | + | i
CCC1CCCCN1S(=O)(=O)c1cc(C)c(Br)cc1C (stereo unspecified) | i | nt
CS(=O)(=O)N1CCCCC1C(=O)N(Cc1ccccc1)Cc1ccccc1 (stereo unspecified) | + | i
COc1ccc(-n2nnc3c(N4CCN(C(=O)c5cccc6ccccc56)CC4)ncnc32)cc1 | + | nt
Cc1cc(N2CCN(C)CC2)nc2ccc(NC(=O)Nc3cccs3)cc12 | i | i
Cc1cc(C)c2c(n1)nn1c(NCCc3ccccc3)cc(C)nc21 | i | i
CCOc1ccc2ccccc2c1C(=O)NCC(c1cccc(OC)c1)N1CCOCC1 (stereo unspecified) | + | i
Cc1cccc(N2CC(c3nc4ccccc4n3CC(=O)N(C(C)C)C(C)C)CC2=O)c1 (stereo unspecified) | i | i
Cc1ccc2nc3c(cc(C(=O)NCCN4CCOCC4)n3C)c(=O)n2c1 | i | i
O=C(NCC(c1cccs1)N1CCOCC1)c1c(F)cccc1Cl (stereo unspecified) | i | i
COc1ccc(OC)c(-c2nnc(NC(=O)c3ccnn3C)o2)c1 | nt | i
COc1ccc(/C=C\C(=O)Nc2cc(C3CC3)nn2-c2nc(C(C)C)cc(=O)[nH]2)cc1OC | + | i
COc1ccc(OC)c(-c2ccc(=O)n(Cc3cccc([N+](=O)[O-])c3)n2)c1 | + | i
Cc1cccc(N(C)S(=O)(=O)c2cc(N(C)S(=O)(=O)c3ccccc3)c(C)cc2C)c1 | i | nt
Cc1nn(-c2nc3ccccc3[nH]2)c(=O)c2ccccc12 | + | nt
O=C(NCC1(O)CCc2ccccc21)Nc1ccc(Cl)c(Cl)c1 (stereo unspecified) | + | i
CC(C)NC(=O)c1nsc(C(=O)NC(C)c2ccccc2)c1N (stereo unspecified) | i | i
c1ccn2cc(C34CC5CC(CC(C5)C3)C4)nc2c1 | + | nt
COc1ccc(-c2nnc(NC(=O)C3CCCN3S(C)(=O)=O)o2)c(OC)c1 (stereo unspecified) | i | i
Cc1ccc(Cl)c2sc(NC(=O)C3CCCCN3S(C)(=O)=O)nc12 (stereo unspecified) | i | i
SMILES | AMPAR-TARP mod | GIRK2 activator
COc1cc(C(=O)NCC(c2ccc(C)cc2)N2CCOCC2)c([N+](=O)[O-])cc1OC (stereo unspecified) | i | i
COc1ccc(OC)c(NC(=O)c2cc(-c3ccc(C)o3)nc3ccccc23)c1 | i | nt
CSc1ccccc1NC(=O)C(=O)NCC1(c2cccs2)CCCC1 | nt | i
CSc1ccccc1C(=O)Nc1ccc2c(c1)CN(C(=O)c1ccco1)CC2 | i | i
CC(C)(C)c1ccc(C(=O)N2CCOC(c3ccccc3)C2)cc1 (stereo unspecified) | nt | i
CCOCCn1c(=O)c2c(nc3n(-c4cccc(C)c4)c(C)cn23)n(C)c1=O | i | nt
COc1cc(/C=C2\SC(=S)N(c3cccc(Br)c3)C2=O)cc(OC)c1OC | i | nt
COc1ccc(-n2nnnc2SCCC(=O)Nc2nccs2)cc1 | i | i
CCOc1ccc(OCCNC(=O)c2ccc([N+](=O)[O-])cc2)cc1 | + | i
O=C(c1c(F)cccc1Cl)N1CCN(c2nccn2-c2ccccc2F)CC1 | i | i
COc1ccc(S(=O)(=O)N2CCCc3cc(NC(C)=O)ccc32)cc1 | i | nt
Cc1cc(C(=O)NCC(c2cn(C)c3ccccc23)N(C)C)c(C)o1 (stereo unspecified) | i | nt
COc1cc([N+](=O)[O-])cc2cc(C(=O)N3CCN(c4cccc(C(F)(F)F)c4)CC3)c(=O)oc12 | + | i
Cc1cc(-c2nnc(NC(=O)c3ccc(S(=O)(=O)N4CCCCC4)cc3)o2)nn1C | + | i
COc1ccc(-c2noc(-c3c(SC)nn(CC(=O)Nc4cccc(OC)c4)c3N)n2)cc1 | i | i
CC(=O)N1CCN(c2nnc(SCC(=O)Nc3cc(C)on3)s2)CC1 | i | i
CC(C)c1ccc(-n2nnc(C(=O)NC3CCCCC3)c2N)cc1 | i | i
O=C(Cn1cnc(-c2cccs2)cc1=O)NCC(F)(F)F | + | i
Cn1c(=O)c2c(ncn2CC(=O)Nc2ccc(OCc3ccccc3)cc2)n(C)c1=O | i | nt
COc1ccc(-c2nn(C)c(=O)c3ccccc23)cc1CNC(=O)COc1cccc(C)c1 | + | nt
